Whole data set: some 3,600 compounds, median “viability index relative to DMSO control” near 0.81, cut for the lowest 2% near 0.13. The entries come from a sample that favours the lowest values as a whole.
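Note: Saponin-lysis sexual stage assay in serum-free medium: MitoTracker Red CMXRos staining plus saponin, high-content imaging, particle count per well divided by plate mean of DMSO wells.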

The experiment relates to Plasmodium falciparum NF54 stage V gametocytes. Briefly: viability index relative to DMSO control (fraction); higher = less gametocyte killing. Conditions: 1.25 µM, incubation time: 72 h.
For `COc1ccc2c(c1)OC(O)(C(F)(F)C(F)(F)F)CC2=O` (stereo unspecified), the viability index worked out at 0.6. The same measure for `CC(Cc1ccsc1)Nc1nc2nonc2nc1N(C)C` (stereo unspecified): 0.853; for `CCOC(=O)C1=C(C)NC2=C(C(=O)CC(c3ccc(OC)c(OC)c3)C2)C1c1ccccc1OC` (stereo unspecified): 0.68; for `CCCNC1=C(N(C(C)=O)c2cccc(F)c2)C(=O)c2ccccc2C1=O`: 0.0245. Take `Nc1ccc(C(=O)Nc2ccc(-c3nc4ccccc4o3)cc2)cc1`: the viability index was found to be 0.703. Compound `CCN(CC)Cc1cc(Nc2ccnc3cc(Cl)ccc23)ccc1O` had a viability index of 0.873. For the compound `CC(=O)N(Cc1ccc(F)cc1)C1=C(NCCc2ccccc2)C(=O)c2ccccc2C1=O`, the viability index came out at 0.0184.

As for `Cc1oc2c(c1C(=O)N1CCC(C)CC1)C(=O)c1ccccc1C2=O`, the viability index was found to be 0.587. Next, `N#CC(=Cc1ccc(Sc2ccccc2)o1)c1nc2ccccc2[nH]1`: 0.776; `CCN1C(=Cc2cccc[n+]2C)C=Cc2ccccc21`: 1.01. The same measure for `CC(=O)N(C1=C(N2CCCCC2)C(=O)c2ccccc2C1=O)c1cccc(Cl)c1`: 0.144; for `CC(C)(C)NC(=S)NN=CC=NNC(=S)NC(C)(C)C`: 0.299; for `Cc1ccc(C=Cc2ccc3ccccc3[n+]2C)cc1`: 0.754. On to `CC(=O)N(C1=C(N2CCOCC2)C(=O)c2ccccc2C1=O)c1ccc(Cl)c(Cl)c1`, for which the viability index came to 0.351. In the case of `CCOC(=O)c1c(C)oc2c1C(=O)c1ccccc1C2=O`, the viability index worked out at 0.902. `CC(C=NNC(N)=S)=NNC(N)=S` had a viability index of 0.131. In turn, `Cc1ccc(-c2noc(C3CCN(C(=O)Nc4ccc(C#N)cc4)CC3)n2)o1` showed a viability index of 0.957. Next, `CC(C)c1nc(N2CCN(C(=O)Nc3ccccc3)CC2)c(C#N)c2c1COC(C)(C)C2`: 0.0954. Compound `O=C(CC1OC(=O)c2ccccc21)c1ccc(Cl)cc1` (stereo unspecified) yielded a viability index of 0.496.

In turn, `CCn1c(C=CN(C)c2ccccc2)[n+](CC)c2cc(Cl)ccc21` had a viability index of 1.

With `Cc1nonc1C(=O)NN=Cc1ccc([N+](=O)[O-])o1`, the viability index turned out to be 0.871.

These data come from the supplement of paper PMC4723716.
